# Laboratory results published in PubChem BioAssay (Tox21).
# Where “and” joins values, the source holds several entries; their conditions need not be identical. Equal entries are not always repeated. Records with an inconclusive call do not appear. Where a call stands in place of a potency, no number is given. More than one record can exist for a structure, and the calls need not agree. Calls of active or inactive are those of the source. Unless noted, the call rests on the fitted dose curve; in most records, active means well fitted curve in the direction sought with a large enough effect in the repeat runs; inconclusive means weak or mixed curves; inactive means no such curve, though single readings can be large; an effect the other way counts as inactive or inconclusive.
# Assays:
# [1] = qHTS assay to identify small molecule agonists of the peroxisome proliferator-activated receptor delta (PPARd) signaling pathway - cell viability counter screen (AID 743211); further: nearly all actives have a fitted effect of over 55% in size; further: potency means the concentration at half of the fitted maximal effect
# Summary of the method: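 qHTS cell viability: PPARd-bla HEK293H; 17 h cpd, 37C; CellTiter-Glo, luminescence at 30 min RT.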
# [2] = molecular target: Peroxisome proliferator-activated receptor delta (Homo sapiens) (UniProt Q03181); experiment: qHTS assay to identify small molecule agonists of the peroxisome proliferator-activated receptor delta (PPARd) signaling pathway (AID 743212; calls by dose curve)
# Summary of the method: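 Quantitative high-throughput agonist screen in a HEK293H beta-lactamase reporter line under UAS control. Compounds in DMSO, at 37 C. Fluorescence read after 2 h with FRET substrate at room temperature.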
# [3] = qHTS assay to identify small molecule antagonists of the peroxisome proliferator-activated receptor delta (PPARd) signaling pathway - cell viability counter screen (AID 743213); further: nearly all actives have a fitted effect of over 50% in size
# Summary of the method: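 In this counter screen, HEK293H cells carrying a UAS-beta-lactamase reporter are co-treated with test compounds and 300 nM L165041 (final) for 17 h at 37 C; cell viability is quantified by CellTiter-Glo luminescence.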
# [4] = molecular target: Peroxisome proliferator-activated receptor delta (Homo sapiens) (UniProt Q03181); experiment: qHTS assay to identify small molecule antagonists of the peroxisome proliferator-activated receptor delta (PPARd) signaling pathway (AID 743215; active means well fitted inhibition curve with a large enough effect in the signal ratio in the repeat runs, not every such curve was filed as active; the % refers to the signal ratio;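 further: cells stimulated with agonist L165041 at 300 nM final during compound exposure; series mostly up to about 62 µM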)
# Summary of the method: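 PPARd UAS-bla HEK293H cells were pre-incubated 5 h at 37 C, then given test compounds in DMSO plus agonist L165041 (300 nM final). After 17 h at 37 C, beta-lactamase FRET substrate was added; fluorescence read after 2 h at room temperature.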
# [5] = molecular target: Bile acid receptor (Homo sapiens) (UniProt Q96RI1); experiment: qHTS assay to identify small molecule antagonists of the farnesoid-X-receptor (FXR) signaling pathway (AID 743217; active means well fitted inhibition curve with a large enough effect in the signal ratio in the repeat runs, not every such curve was filed as active; the % refers to the signal ratio)
# Summary of the method: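 FXR-UAS-bla HEK 293T cells pre-incubated 5 h at 37 °C, then exposed to compounds with chenodeoxycholic acid (50 uM final) for 16 h at 37 °C. Beta-lactamase reporter read by LiveBLAzer B/G FRET substrate fluorescence after 2 h at room temperature.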
# [6] = qHTS assay to identify small molecule agonists of the farnesoid-X-receptor (FXR) signaling pathway - cell viability counter screen (AID 743218); further: nearly all actives have a fitted effect of over 45% in size; further: potency means the concentration at half of the fitted maximal effect
# Summary of the method: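 FXR-UAS-bla HEK 293T cells, plated 5 h at 37 C, were exposed to compounds for 16 h at 37 C. CellTiter-Glo was then added to the same wells as the bla readout; luminescence read after 30 min at room temperature.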
# [7] = qHTS assay to identify small molecule antagonists of the farnesoid-X-receptor (FXR) signaling pathway - cell viability counter screen (AID 743221; active means well fitted cell-killing curve with a large enough effect in the repeat runs, not every such curve was filed as active; further: nearly all actives have a fitted effect of over 50% in size; further: potency means the concentration at half of the fitted maximal effect)
# Summary of the method: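 After a 5 h settling period, FXR-bla HEK 293T cells receive compound and chenodeoxycholic acid (50 uM final) and incubate 16 h at 37 C; CellTiter-Glo luminescence, read after 30 min at room temperature, reports cell viability.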
# [8] = molecular target: Vitamin D3 receptor (Homo sapiens) (UniProt P11473); experiment: qHTS assay to identify small molecule antagonists of the vitamin D receptor (VDR) signaling pathway (AID 743223; active means well fitted inhibition curve with a large enough effect in the signal ratio in the repeat runs, not every such curve was filed as active; the % refers to the signal ratio)
# Summary of the method: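 Reporter line VDR-bla; stimulus 1alpha,25-(OH)2 vitamin D3, 3 nM final; compound co-addition, 16 h 37C/5% CO2; LiveBLAzer B/G substrate 2 h RT; fluorescence intensity.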
# [9] = molecular target: Vitamin D3 receptor (Homo sapiens) (UniProt P11473); experiment: qHTS assay to identify small molecule agonists of the vitamin D receptor (VDR) signaling pathway (AID 743222; calls by dose curve)
# Summary of the method: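 VDR-bla cells were plated 4 h at 37C/5% CO2, then exposed to compounds in DMSO for 16 h. After LiveBLAzer B/G FRET substrate addition and 2 h at room temperature, beta-lactamase reporter fluorescence was read.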
# [10] = molecular target: Bile acid receptor (Homo sapiens) (UniProt Q96RI1); experiment: qHTS assay to identify small molecule agonists of the farnesoid-X-receptor (FXR) signaling pathway (AID 743220; active means well fitted activation curve with a large enough effect in the signal ratio in the repeat runs, not every such curve was filed as active; the % refers to the signal ratio)
# Summary of the method: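 Beta-lactamase reporter under UAS control in GeneBLAzer FXR HEK 293T cells (5000/well) measured with LiveBLAzer FRET substrate after 2 h at room temperature. Compound exposure lasted 16 h at 37C.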
# Chain of Vitamin D3 receptor (Homo sapiens) (P11473 whole entry, looked up): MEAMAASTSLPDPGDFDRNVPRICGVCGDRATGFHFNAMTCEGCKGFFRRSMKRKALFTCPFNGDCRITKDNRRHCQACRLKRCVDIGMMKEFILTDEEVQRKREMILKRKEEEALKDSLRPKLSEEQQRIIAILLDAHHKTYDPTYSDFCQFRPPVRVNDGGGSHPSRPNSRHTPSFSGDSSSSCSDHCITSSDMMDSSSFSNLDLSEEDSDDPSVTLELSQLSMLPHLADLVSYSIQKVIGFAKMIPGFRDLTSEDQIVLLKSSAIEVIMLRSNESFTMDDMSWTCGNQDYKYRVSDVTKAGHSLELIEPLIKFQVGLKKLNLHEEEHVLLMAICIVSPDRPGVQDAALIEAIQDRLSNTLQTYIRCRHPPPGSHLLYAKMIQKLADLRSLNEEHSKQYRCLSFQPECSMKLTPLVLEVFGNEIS
# Chain of Peroxisome proliferator-activated receptor delta (Homo sapiens) (Q03181 whole entry, looked up): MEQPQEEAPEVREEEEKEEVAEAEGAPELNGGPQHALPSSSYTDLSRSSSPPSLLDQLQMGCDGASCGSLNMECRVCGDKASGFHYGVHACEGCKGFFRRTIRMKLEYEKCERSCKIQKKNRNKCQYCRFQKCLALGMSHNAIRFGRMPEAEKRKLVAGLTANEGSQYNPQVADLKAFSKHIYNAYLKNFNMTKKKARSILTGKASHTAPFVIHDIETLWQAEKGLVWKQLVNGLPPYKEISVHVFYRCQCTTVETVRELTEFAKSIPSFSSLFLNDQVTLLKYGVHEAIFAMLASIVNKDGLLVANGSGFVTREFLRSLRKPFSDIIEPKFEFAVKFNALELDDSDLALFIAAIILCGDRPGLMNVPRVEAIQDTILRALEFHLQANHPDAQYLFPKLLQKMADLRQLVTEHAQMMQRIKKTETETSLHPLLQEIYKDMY
# Chain of Bile acid receptor (Homo sapiens) (Q96RI1 whole entry, looked up): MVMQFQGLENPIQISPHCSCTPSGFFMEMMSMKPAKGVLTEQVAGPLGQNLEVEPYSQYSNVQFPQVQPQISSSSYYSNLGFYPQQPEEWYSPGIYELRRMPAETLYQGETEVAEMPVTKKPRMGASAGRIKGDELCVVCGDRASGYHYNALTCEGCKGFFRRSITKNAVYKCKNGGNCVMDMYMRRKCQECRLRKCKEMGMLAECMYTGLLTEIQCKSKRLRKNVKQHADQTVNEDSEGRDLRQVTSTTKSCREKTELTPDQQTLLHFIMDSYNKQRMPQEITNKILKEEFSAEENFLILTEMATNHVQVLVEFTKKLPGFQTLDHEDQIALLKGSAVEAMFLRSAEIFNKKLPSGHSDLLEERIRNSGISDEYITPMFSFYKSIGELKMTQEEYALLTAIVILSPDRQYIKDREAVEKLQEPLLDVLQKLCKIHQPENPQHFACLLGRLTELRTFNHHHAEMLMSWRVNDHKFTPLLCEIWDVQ
Structure (SMILES),Potency [1],outcome [2],outcome [3],outcome [4],outcome [5],Potency [6],Potency [7],outcome [8],outcome [9],outcome [10]
CCOC(=O)CC(SP(=O)(OC)OC)C(=O)OCC (stereo not given),inactive,inactive,inactive,inactive,inactive,inactive,inactive,–,–,–
Nc1nc(N)nc(NC2CC2)n1,inactive,inactive,inactive,inactive,inactive,inactive,inactive,–,–,–
CSc1nnc(C(C)(C)C)c(=O)n1N,inactive,inactive,inactive,inactive,inactive,inactive,inactive,inactive,–,–
O=C(O)CCCc1ccc(N(CCCl)CCCl)cc1,inactive,inactive,inactive,inactive,inactive,inactive,inactive,inactive,inactive,–
Nc1cc(Cl)cc(Cl)c1,inactive,inactive,inactive,inactive,inactive,inactive,inactive,–,–,–
CNc1cnn(-c2cccc(C(F)(F)F)c2)c(=O)c1Cl,inactive,inactive,inactive,inactive,inactive,inactive,inactive,inactive,–,–
N#CN=C(N)N,inactive,inactive,inactive,inactive,inactive,inactive,inactive,–,–,–
CC(C)CCCCCCOC(=O)c1ccccc1C(=O)OCCCCCCC(C)C,inactive,inactive,inactive,inactive,inactive,inactive,inactive,–,–,–
Cc1cc(O)ccc1Cl,inactive,inactive,inactive,inactive,inactive,inactive,inactive,–,inactive,–
O=[N+]([O-])c1ccc(Cl)c(Cl)c1,inactive,inactive,inactive,inactive,inactive,inactive,inactive,–,–,–
Cc1cccc(N)c1C,inactive,inactive,inactive,inactive,inactive,inactive,inactive,–,inactive,–
ClCCOCCCl,inactive,inactive,inactive,inactive,inactive,inactive,inactive,–,–,–
Cc1cccc(C)c1N,inactive,inactive,inactive,inactive,inactive,inactive,inactive,–,–,–
COC(=O)Nc1cccc(OC(=O)Nc2cccc(C)c2)c1,inactive,inactive,inactive,inactive,inactive,inactive,inactive,–,–,–
C[C@H]1C(=O)O[C@@H]2CCN3CC=C(COC(=O)[C@](C)(O)[C@]1(C)O)[C@H]23,inactive,inactive,inactive,inactive,inactive,inactive,inactive,–,inactive,–
COP(=S)(OC)SCN1C(=O)c2ccccc2C1=O,inactive,inactive,inactive,inactive,inactive,inactive,inactive,–,–,–
Cc1cccc(C)c1NC(=O)CN1CCCC1=O,inactive,inactive,inactive,inactive,inactive,inactive,inactive,–,–,–
CNC(=O)O/N=C/C(C)(C)S(C)=O (stereo not given),inactive,inactive,inactive,inactive,inactive,inactive,inactive,–,–,–
Cl[C@H]1OCCO[C@@H]1Cl,inactive,inactive,inactive,inactive,inactive,inactive,inactive,–,–,–
CC(=O)C1CCOC1=O (stereo not given),inactive,inactive,inactive,inactive,inactive,inactive,inactive,inactive,–,–
CCOc1ccc(N)cc1,inactive,inactive,inactive,inactive,inactive,inactive,inactive,inactive,–,–

Structure (SMILES),Potency [1],outcome [2],outcome [3],outcome [4],outcome [5],Potency [6],Potency [7],outcome [8],outcome [9],outcome [10]
[N-]=[N+]=CC(=O)OC[C@H](N)C(=O)O,inactive,inactive,inactive,inactive,inactive,inactive,inactive,–,–,–
C=CC(=O)OCCCCCC(C)C,inactive,inactive,inactive,inactive,inactive,inactive,inactive,inactive,inactive,inactive
CNC(=O)Oc1cccc2ccccc12,inactive,inactive,inactive,inactive,inactive,inactive,inactive,inactive,inactive,–
Nc1ncc([N+](=O)[O-])s1,inactive,inactive,inactive,inactive,inactive,inactive,inactive,–,–,–
CCCOC(=O)c1ccccc1C(=O)OCCC,inactive,inactive,inactive,inactive,inactive,inactive,inactive,–,–,–
CCCCC(CC)C(=O)Cl (stereo not given),inactive,inactive,inactive,inactive,inactive,inactive,inactive,–,–,–
O=C(O)C1C(C(=O)O)C2(Cl)C(Cl)=C(Cl)C1(Cl)C2(Cl)Cl (stereo not given),inactive,inactive,inactive,inactive,inactive,inactive,inactive,–,–,–
C=CCN=C=S,inactive,inactive,inactive,inactive,inactive,inactive,inactive,–,–,–
COc1nc(NC(C)C)nc(NC(C)C)n1,inactive,inactive,inactive,inactive,inactive,inactive,inactive,inactive,inactive,–
CCOP(=S)(OCC)Oc1cc(C)nc(C(C)C)n1,inactive and 54.9 µM (active),inactive,inactive,inactive,–,inactive and 49 µM (active),inactive and 43.6 µM (active),–,–,–
CN(C)C(=O)Nc1cccc(C(F)(F)F)c1,inactive,inactive,inactive,inactive,–,inactive,inactive,–,inactive,–
CN(C)CCC#N,inactive,inactive,inactive,inactive,–,inactive,inactive,–,–,–
CC(C)c1cccc(C(C)C)c1O,inactive,inactive,inactive,inactive,–,inactive,inactive,–,inactive,–
OCC(O)CCl (stereo not given),inactive,inactive,inactive,inactive,–,inactive,inactive,–,–,–
CC(=O)/C=C/c1ccccc1,inactive,inactive,inactive,inactive,–,inactive,inactive,–,–,–
Nc1ccc([As](=O)(O)O)cc1,inactive,inactive,inactive,inactive,–,inactive,inactive,–,inactive,–
CCSC(=O)N1CCCCCC1,inactive,inactive,inactive,inactive,–,inactive,inactive,–,–,–
N#Cc1cccc(C#N)c1,inactive,inactive,inactive,inactive,–,inactive,inactive,–,–,–
Oc1c(Br)cc(Br)cc1Br,inactive,inactive,inactive,inactive,–,inactive,inactive,–,–,–
O=C/C=C/c1ccccc1,inactive,inactive,inactive,inactive,–,inactive,inactive,–,–,–
